According to PubChem BioAssay (NCI):
Compounds without any hit were thinned out: in the full panel of roughly 83,000, 20% have a hit.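 A percent growth of 40 corresponds to 60% growth inhibition; 0 means no net growth; -100 means all cells died. Active threshold: below 10.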 Unmarked numbers belong to inactive results. Active and inactive are the calls of the source.

Test system: MDA-MB-468 breast
Test: NCI-60 one-dose screen, 48 h (100 = growth as untreated, 0 = no growth, -100 = all killed)
Details: 10 µM unless noted

Structure (SMILES) | growth
CCC1(CC)NC(=O)c2c(c3ccc(Cl)c(Cl)c3n2C)C1C#N (stereo not given) | 106%
CCN1C(=O)N(CC)C2C1NN=c1s/c(=C3\C(=O)N(CC(C)(C)C)c4ccccc43)c(=O)n12 (stereo not given) | 18%
CC(=O)Nc1ccc2c(c1)C(N1CC3CCC(CC3)C1)c1ccccc1-2 (stereo not given) | 94%
O=C1CC(c2ccccc2)Cc2nc3ccc(Br)cc3cc21 (stereo not given) | 0.354% (active)
COc1cc(/C=C\C(C)=N\Nc2ccccc2)ccc1O | 49%
CCOC(=O)C1CN(Cc2ccccc2)C(=O)C1=O (stereo not given) | 106%
C=CC(=O)Nc1cccc(-c2nc(SC)nc(Nc3cccc(OC)c3)c2C#N)c1 | 69.7%
CC12CC3CC1C(C(=O)O2)C3C(=O)O (stereo not given) | 103%
COc1cc(/C=C/C(=O)c2cc(OC)c(OC)c(OC)c2)ccc1Oc1nc2c(c(=O)n(C)c(=O)n2C)n1C | -72% (active)
Cc1ccccc1CNc1c2ccccc2nc2ccccc12 | 5.84% (active)
NS(=O)(=O)c1ccc(Nc2nc(N/N=C/c3c[nH]c4ccccc34)nc(Nc3ccccc3)n2)cc1 | 52.7%
O=C(O)c1cn(C2CC2)c2cc(N3CCN(C(=O)Nc4nc(-c5ccc(Cl)cc5)cs4)CC3)c(F)cc2c1=O | 9.76% (active)
Cc1nc(Cl)cc(N(c2cc(Cl)nc(C)n2)c2ncc(C(=O)Nc3c(C)cccc3Cl)s2)n1 | 42.1%
O=C1Nc2ccccc2/C1=N\c1nnc(-c2ccccc2)o1 | 69.6%
O=C(CCCC(=O)N/N=C/c1cc(Cl)ccc1O)N/N=C\c1cc(Cl)ccc1O | 10.3%
COc1cc(/C=C/c2cc(/C=C/c3ccc(O)c(OC)c3)n(C(=O)Nc3ccc(C)cc3C)n2)ccc1O | -30.3% (active)
O=C(Nc1cccc(-c2nc3ccccc3[nH]2)c1)c1cccc(NC(=O)c2ccco2)c1 | 70.8%
Cc1ccc2sc3c(NCCN)nc4ccccc4c3c(=O)c2c1 | 56.8%
COc1ccc2nc(Cl)c(/C=C/C(=O)c3ccc(NC(=O)CSc4nnc(-c5ccc(Cl)c(Cl)c5)n4-c4ccccc4)cc3)cc2c1 | 98.2%
CN1CCN(c2ccc3cc(-c4nc5ccccc5[nH]4)c(=O)oc3c2)CC1 | 68.3%

Structure (SMILES) | growth
O=C(CS(=O)c1oc(-c2cccs2)nc1S(=O)(=O)c1ccc(Br)cc1)c1ccccc1 (stereo not given) | 101%
Oc1ccccc1-c1nnc(CNc2ccc(Cl)cc2)o1 | -2.17% (active)
COc1cc2cn3c4ccc(O)cc4[nH]c(=O)c3c2cc1OC | -27.4% (active)
COc1cc(/C=C2\CCCC3=C2N=C2SC(C)=NN2C3c2cc(OC)c(OC)c(OC)c2)cc(OC)c1OC (stereo not given) | 19.8%
CC[C@H](Nc1ncnc2nc[nH]c12)c1nc2cccc(CC(=O)c3ccc(C(=O)NO)cc3)c2c(=O)n1-c1ccccc1 | 60.8%
CCN1CCN(c2nc(C)cc(N(CCNc3ccnc4cc(Cl)ccc34)Cc3ccc4c(c3)OCO4)n2)CC1 | -65.3% (active)
O=[N+]([O-])c1ccc(-c2nnc(SCc3ccc(O)c4ncccc34)n2-c2ccccc2)cc1 | 19.9%
Cc1ccc(NCCN(C)C)c2c(=O)c3ccccc3sc12 | 26%
Cn1cc(-c2ccc3nc(-c4ccc(CC(=O)Nc5cc(C(C)(C)C)no5)cc4)cnc3c2)cn1 | 14.8% [30 µM]
Cc1ccc2c(n1)C(=O)C(Cl)=C(Nc1cccc(C(C)C)c1)C2=O | -9.52% (active)
O=C1Nc2ccccc2/C1=C/c1cn(C(=O)c2ccc(Cl)cc2)c2ccccc12 | 97.6%
CC1(C)CC[C@]2(C(=O)N[C@H](CO)Cc3ccccc3)CC[C@]3(C)C(=CC[C@@H]4[C@@]5(C)CCCNC(C)(C)[C@@H]5CC[C@]43C)[C@@H]2C1 | 37.8%
NC(=O)NCCO | 102%
Fc1ccc(-c2cc3nc(C(Cl)Cl)nc(-c4cccs4)n3n2)cc1 | -46.8% (active)
Cc1ccc(-c2csc(N)n2)cc1 | 104%
COc1cc(-c2nn(-c3ccc(NC(=O)c4cc(Cl)cc(Cl)c4)cc3)cc2-c2ccncc2)ccc1Cl | 89.2%
COc1ccc(-c2nnc(COc3ccc(C(=O)/C=C/c4ccco4)cc3)o2)cc1 | 20.4%
O=S(=O)(c1ccc(NCSc2nc3ccccc3s2)cc1)c1ccc(NCSc2nc3ccccc3s2)cc1 | 95.8%
O=C(Nc1cccc(Cn2c(=O)[nH]c3ccc(Oc4ncccn4)cc3c2=O)c1)c1cccc(Cl)c1 | 18.6%
O=c1c2cccc3c(Nc4c(F)cccc4F)ccc(c32)c2nc3ccccc3n12 | -33.5% (active)
